Drawing on PubChem BioAssay AID589 (National Center for Advancing Translational Sciences (NCATS), 2007), this text covers max dye-equivalent concentration and outcome for 70 molecules.

Out of some 59,000 compounds screened, about 6,200 (11%) were called active. Roughly 9% stayed inconclusive and do not appear here. Rule as the data show it: active = max dye-equivalent concentration above about 10 nM; inconclusive = mostly about 1.1 nM to 9.6 nM; inactive = weaker than that. For the sample, actives were picked, then their nearest neighbours and some compounds at random. The source holds several records for some structures; these can differ, active in one and inactive in another.

A short description of the assay: qHTS Assay for Spectroscopic Profiling in 4-MU Spectral Region. The conditions noted are these: compound autofluorescence, 340/450 nm, 4-MU equivalents; stronger effect = higher value. In outline: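 Compounds in 100 mM Tris, pH 8.0, sat 15 min at room temperature before fluorescence was read at 340 nm excitation/450 nm emission; a per-plate six-point 4-MU standard curve converted signals to dye-equivalent concentration at each compound concentration.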
As to `Cn1c(=O)[nH]c(=O)c2c1nc(Br)n2CCCCSc1nc2ccccc2o1`, the max dye-equivalent concentration result was “inactive”.
Take `CCOc1ccccc1C(=O)NCCCn1ccnc1`: the max dye-equivalent concentration result was “inactive”.
For the molecule `C=CCn1c(C(C)NC(=O)CC)nc2ccccc21` (stereo unspecified), the max dye-equivalent concentration result is “inactive”.
`Cc1ccccc1CSc1nnc(-c2cccnc2)n1N`: the max dye-equivalent concentration result was “inactive”.
Still for that read-out and setting: under `Cc1ccc(C)c(NC(=O)C2CC(=O)N(C(C)C)C2)c1` (stereo unspecified) stands “inactive”.
In the case of `CCOc1ccc(CCNC(=O)C2CCN(c3ccc(N4CCOCC4)nn3)CC2)cc1OCC`, the max dye-equivalent concentration was 410 nM (active).
Turning to `CCc1cc(Br)ccc1NC(=O)C1CCCO1` (stereo unspecified), the max dye-equivalent concentration entry is “inactive”.
On the same count and under the same terms, under `O=C(O)c1ccc(NC(=O)C2CCCCC2)cc1` stands “inactive”; under `COc1ccccc1-c1cc(NCc2cccs2)ncn1`, “inactive”.
For `Clc1cccc(-c2nc3nc4ccccc4nc3n2Cc2ccco2)c1`, the max dye-equivalent concentration was 110 nM (active).
Regarding `Cc1[nH]c(N)nc(=S)c1CCCNc1ccccc1`, the max dye-equivalent concentration result was “inactive”.
Same read-out and setting: under `COc1ccc(NS(=O)(=O)c2ccc(NC(=O)C(C)(C(F)(F)F)C(F)(F)F)cc2)nn1` stands 20 nM (active); under `Cc1ccc(C)c(N(CC(=O)NCc2ccco2)C(=O)CCC(=O)Nc2ccccn2)c1`, “inactive”.
For `O=C(NC(c1ccccc1)c1ccccc1)N1CCN(CCO)CC1`, the max dye-equivalent concentration entry was “inactive”.
With `COc1cc(Cl)cc(C2NC(=O)NC(C)=C2C(=O)NCc2ccccc2)c1O` (stereo unspecified), the max dye-equivalent concentration entry is “inactive”.
`CC12C(=O)N(n3cnnc3)C(=O)C1C1C=CC2C1` (stereo unspecified): the max dye-equivalent concentration entry was “inactive”.
With `O=C(O)Cc1ccc(-c2ccccc2)cc1`, the max dye-equivalent concentration is 49 nM (active) and the result was inactive.
Turning to `Cc1c(S(=O)(=O)O)ccc(N=Nc2c(O)c(C(=O)O)cc3ccccc23)c1Cl`, the max dye-equivalent concentration is 11 nM (active).
Same read-out and setting: then `COc1cccc(C(=O)Nc2c3c(nn2-c2cccc(C)c2C)CS(=O)(=O)C3)c1OC`, with “inactive”.
For `CCOC(=O)N1CCC(C(N)=O)CC1`, the max dye-equivalent concentration result is “inactive”.
For `COc1cccc(OC)c1OCCN1CCN(C(=O)c2ccco2)CC1`, the max dye-equivalent concentration result is “inactive”.
With `CCOC(=O)N1CCN(C(=O)CN(C2CCCCC2)S(C)(=O)=O)CC1`, the max dye-equivalent concentration entry is “inactive”.
In the case of `CNc1cc(-c2c(C)noc2C)ncn1`, the max dye-equivalent concentration result was “inactive”.
As to `Cc1noc(C)c1C(=O)NC(C)c1ccc2c(c1)OCO2` (stereo unspecified), the max dye-equivalent concentration result was “inactive”.
In the case of `CCCCCOC(=O)NCCOC(=O)Nc1ccc(C(=O)OCC)cc1`, the max dye-equivalent concentration result was “inactive”.
As to `CCN1CCN(c2ncnc3c2oc2nc(C)c4c(c23)CC(C)(C)OC4)CC1`, the max dye-equivalent concentration entry is “inactive”.
The same measure, in the same setting: under `O=C(NCc1cccs1)C1CCN(S(=O)(=O)c2ccc3c(c2)OCCO3)CC1` stands “inactive”; under `CN1C(=O)C[C@H](c2ccccc2)C1=O`, “inactive”.
Regarding `CC1(C)CC(=O)NC=C(c2ccccc2)C1`, the max dye-equivalent concentration result is “inactive”.
Turning to `COc1ccccc1CNc1nc(-c2c(C)noc2C)nc2ccccc12`, the max dye-equivalent concentration result was “inactive”.
Still for that read-out and setting: under `COc1ccc(CNC(=O)C2CCN(S(=O)(=O)N3CCOCC3)CC2)cc1` stands “inactive”; under `COc1ccc2[nH]c(=O)c(CN(CC3CCCO3)C(=O)Nc3ccccc3)cc2c1` (stereo unspecified), 110 nM (active).
Still for that read-out and setting: under `COCCNc1nc(-n2nc(C)cc2C)nc2sc3c(c12)CCCC3` stands 920 nM (active); under `CCN(CC(=O)NCc1cccs1)c1nnnn1-c1ccccc1`, “inactive”; under `CO[C@@H]1/C=C\O[C@]2(C)Oc3c(C)c(O)c4c(O)c(c(CN(C)C)c(O)c4c3C2=O)NC(=O)/C(C)=C\C=C[C@@H](C)[C@@H](O)[C@H](C)[C@@H](O)[C@H](C)[C@H](OC(C)=O)[C@@H]1C`, “inactive”.
As for `Cc1noc(COc2ccccc2OCC(O)CNC(C)(C)C)n1` (stereo unspecified), the max dye-equivalent concentration result was “inactive”.
In the case of `CCOC(=O)N1CCC(NC(=O)C(C)n2c3ccccc3c3cnn(C)c(=O)c32)CC1` (stereo unspecified), the max dye-equivalent concentration entry is “inactive”.
`COc1cc(OC)cc(C(=O)Nc2ccc(-c3nc4ccccc4o3)c(O)c2)c1`: the max dye-equivalent concentration is 330 nM (active).
In the case of `CCCn1c(=NC(C)=O)c(C(=O)OCC)cc2c(=O)n3ccccc3nc21`, the max dye-equivalent concentration was 3500 nM (active).
Consider `CN1CCN(CC(=O)C23CC4CC(CC(C4)C2)C3)CC1`, for which the max dye-equivalent concentration result was “inactive”.
Still for that read-out and setting: then `COc1ccc(Cc2nnc(NS(=O)(=O)Cc3ccccc3)s2)cc1`, with “inactive”; and `Cc1ccccc1OCCC(=O)Nc1c(C)n(C)n(-c2ccccc2)c1=O`, with “inactive”; and `CC(C)C(=O)N1CCN(c2nc(-c3ccccc3)c3c(c2C#N)CC(C)(C)OC3)CC1`, with 190 nM (active).
Consider `Cc1ccc2cccc(S(=O)(=O)N3CCN(c4ccccc4F)CC3)c2n1`, for which the max dye-equivalent concentration entry was “inactive”.
For the molecule `O=C(Nc1nc2cc3c(cc2s1)OCCO3)c1cccc(S(=O)(=O)N2CCOCC2)c1`, the max dye-equivalent concentration was 18 nM (active).
Still for that read-out and setting: under `O=C(O)CN(Cc1ccco1)S(=O)(=O)c1ccc(F)cc1` stands “inactive”.
Regarding `O=C(COc1ccc2c3c(c(=O)oc2c1)CCC3)NC1CCCCC1`, the max dye-equivalent concentration was 64 nM (active).
Regarding `COc1cc(C(=O)N(Cc2ccc(N(C)C)cc2)C2CCS(=O)(=O)C2)cc(OC)c1OC` (stereo unspecified), the max dye-equivalent concentration entry is “inactive”.
In the case of `Cc1cccc(N)c1SC1CCCCC1O` (stereo unspecified), the max dye-equivalent concentration result was “inactive”.
Consider `CC12CCC(C(=O)N3CCN(c4ncccn4)CC3)(c3nc4ccccc4nc31)C2(C)C` (stereo unspecified), for which the max dye-equivalent concentration entry is “inactive”.
Same read-out and setting: then `CC1CCc2c(sc(NC(=O)c3ccc(Cn4cc(Br)cn4)o3)c2C(N)=O)C1` (stereo unspecified), with 100 nM (active); and `Fc1ccc(-c2nnc(CSc3nnc(-c4ccc5c(c4)OCO5)o3)o2)cc1`, with “inactive”; and `CCOC(=O)CN(C(=O)CN1CCOCC1)c1ccc(Br)cc1`, with “inactive”.
For `FC(F)(F)c1cc(-c2cccs2)nc(NCc2ccco2)n1`, the max dye-equivalent concentration is 20 nM (active).
With `COc1ccc(Cc2nnc(NC(=O)Cc3cccs3)s2)cc1`, the max dye-equivalent concentration result was “inactive”.
As to `COc1ccc(OC)c(NC(=O)CCN2CCC(C)CC2)c1`, the max dye-equivalent concentration result is “inactive”.
As to `COC(=O)N1CCC[C@@]2(CCN(C(=O)NC(C)C)C2)C1`, the max dye-equivalent concentration entry is “inactive”.
For the molecule `CN1CCN(C(=O)c2ccc(NS(=O)(=O)c3ccccc3)cc2)CC1`, the max dye-equivalent concentration result is “inactive”.
In the case of `O=C(NCCN=C1NS(=O)(=O)c2ccccc21)c1ccc(S(=O)(=O)N2CCOCC2)cc1`, the max dye-equivalent concentration result is “inactive”.
Turning to `CC(C)(C)OC(=O)c1c(N)n(CCCN2CCCC2=O)c2nc3ccccc3nc12`, the max dye-equivalent concentration is 6400 nM (active).
Regarding `COc1cc(OC)cc(-c2nc3nc(C)c(CCC(=O)NCc4ccco4)c(C)n3n2)c1`, the max dye-equivalent concentration result was “inactive”.
For the molecule `CC(=O)N=c1ncn(CC(COC(C)=O)OC(C)=O)c2nc[nH]c12` (stereo unspecified), the max dye-equivalent concentration result is “inactive”.
On to `CCCCC(=O)N1CC2(C)CN(C(=O)CCCC)CC(C)(C1)C2=O`, for which the max dye-equivalent concentration result is “inactive”.
Turning to `CCn1c(COc2ccccc2)nnc1SCC(=O)Nc1ccc2c(c1)OCCO2`, the max dye-equivalent concentration entry was “inactive”.
`O=c1c2[nH]c3ccc(Cl)cc3c2ncn1Cc1ccccn1`: the max dye-equivalent concentration result was “inactive”.
Still for that read-out and setting: then `CNC(=O)c1cc2c(ccc3ccccc32)oc1=N`, with 9900 nM (active); and `CCOc1ccc(-c2cn(S(=O)(=O)c3cccc4nsnc34)nc2N)cc1`, with “inactive”; and `CC(C[N+](C)(C)C)OC(N)=O` (stereo unspecified), with “inactive”.
Turning to `Cc1ccsc1C(=O)OCC(=O)c1cc2ccccc2o1`, the max dye-equivalent concentration entry is “inactive”.
Regarding `O=C(CN1C(=O)NC2(CCCCC2)C1=O)NCCC1=CCCCC1`, the max dye-equivalent concentration entry was “inactive”.
